From the supplement of paper PMC10849652
The full data set covers some 7,900 targets. This sample favours those with a hit. About 0.6% of all pairs of compound and target were hits.

Legend:
Test in all cases: log2 fold change, soluble protein after heating vs DMSO (PISA); higher = thermal stabilisation; K562 cells, 10 uM, 30 min; active = over 0.2 and 3.5 SD of the protein, either way, in both replicates (recomputed)
[1] = compound: C1=CC=C(C=C1)[C@H](COC2=CC3=C(C=C2)NC(=O)N3)NC(=O)C4=CC=CN(C4=O)CC5=CC(=C(C=C5)F)F
Method in brief: (§1)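 Soluble protein was defined as the supernatant after 21,000xg for 90 min. It came from K562 cells at 2×10^6 cells/mL given 10 μM compound for 30 min, heated in aliquots for 3 min across 48°C-58°C, pooled, and extracted in PBS with 0.5% NP-40 at 4°C, and was quantified by TMTpro 16plex LC-MS/MS with equalised channel sums. Thermal stability against control samples, from duplicates, is reported as log2 fold change.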

[2] = compound: CC1=C(SC2=C1C(=N[C@H](C3=NN=C(N32)C)CC(=O)N)C4=CC=C(C=C4)Cl)C
Method in brief: as §1

[3] = compound: CC1=C2C(=CC=C1)N=C(N(C2=O)C3=CC=CC=C3C)CN4C=NC5=C(N=CN=C54)N
Method in brief: as §1

[4] = compound: Cc1sc2c(c1C)C(c1ccc(Cl)cc1)=N[C@@H](CC(=O)OC(C)(C)C)c1nnc(C)n1-2
Method in brief: as §1

[5] = compound: c1ccc([C@@H]2C[C@H]2NC2CCNCC2)cc1
Method in brief: as §1

Measured: log2 fold change

PPP2R5E (UniProt Q16537)
Chain of UniProt Q16537 (Q16537 whole entry, looked up): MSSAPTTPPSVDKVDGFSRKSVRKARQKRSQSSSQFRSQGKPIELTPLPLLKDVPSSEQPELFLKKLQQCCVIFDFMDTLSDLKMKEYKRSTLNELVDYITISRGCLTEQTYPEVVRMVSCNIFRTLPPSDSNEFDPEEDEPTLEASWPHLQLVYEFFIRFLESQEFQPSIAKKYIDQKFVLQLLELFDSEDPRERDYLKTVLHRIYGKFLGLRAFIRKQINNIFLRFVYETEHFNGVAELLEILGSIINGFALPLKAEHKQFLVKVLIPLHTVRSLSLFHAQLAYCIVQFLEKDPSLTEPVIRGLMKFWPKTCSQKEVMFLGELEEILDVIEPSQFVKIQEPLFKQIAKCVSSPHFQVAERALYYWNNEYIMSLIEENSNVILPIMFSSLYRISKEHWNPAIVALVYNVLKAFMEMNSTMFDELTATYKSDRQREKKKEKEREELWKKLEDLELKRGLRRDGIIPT
inactive: [1] -0.045 | [2] 0.1 | [3] 0.105 | [4] -0.118 | [5] 0.05

PTPMT1 (UniProt Q8WUK0)
inactive: [1] -0.019 | [2] 0.086 | [3] 0.029 | [4] 0.066 | [5] 0.01

PIP4P2 (UniProt Q8N4L2)
Chain of UniProt Q8N4L2 (Q8N4L2 whole entry, looked up): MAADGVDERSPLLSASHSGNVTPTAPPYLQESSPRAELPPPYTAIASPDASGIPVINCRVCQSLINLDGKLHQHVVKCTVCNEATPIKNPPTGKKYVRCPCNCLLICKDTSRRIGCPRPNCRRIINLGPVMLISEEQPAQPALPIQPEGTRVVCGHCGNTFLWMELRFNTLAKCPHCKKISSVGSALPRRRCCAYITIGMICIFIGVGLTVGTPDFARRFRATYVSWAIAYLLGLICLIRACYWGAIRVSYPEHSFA
inactive: [1] 0.045 | [2] 0.048 | [3] -0.066 | [4] -0.017 | [5] -0.018

PRKAB1 (UniProt Q9Y478)
Chain of UniProt Q9Y478 (Q9Y478 whole entry, looked up): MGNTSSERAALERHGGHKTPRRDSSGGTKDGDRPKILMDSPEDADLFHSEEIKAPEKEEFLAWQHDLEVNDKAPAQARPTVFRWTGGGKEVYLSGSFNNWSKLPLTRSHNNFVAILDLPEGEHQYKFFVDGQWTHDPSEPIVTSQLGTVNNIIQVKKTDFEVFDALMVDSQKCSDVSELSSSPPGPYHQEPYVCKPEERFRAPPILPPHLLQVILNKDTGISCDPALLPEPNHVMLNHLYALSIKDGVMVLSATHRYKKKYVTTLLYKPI
inactive: [1] 0.011 | [2] 0.037 | [3] -0.024 | [4] -0.093 | [5] -0.037

PFAS (UniProt O15067)
Chain of UniProt O15067 (O15067 whole entry, looked up): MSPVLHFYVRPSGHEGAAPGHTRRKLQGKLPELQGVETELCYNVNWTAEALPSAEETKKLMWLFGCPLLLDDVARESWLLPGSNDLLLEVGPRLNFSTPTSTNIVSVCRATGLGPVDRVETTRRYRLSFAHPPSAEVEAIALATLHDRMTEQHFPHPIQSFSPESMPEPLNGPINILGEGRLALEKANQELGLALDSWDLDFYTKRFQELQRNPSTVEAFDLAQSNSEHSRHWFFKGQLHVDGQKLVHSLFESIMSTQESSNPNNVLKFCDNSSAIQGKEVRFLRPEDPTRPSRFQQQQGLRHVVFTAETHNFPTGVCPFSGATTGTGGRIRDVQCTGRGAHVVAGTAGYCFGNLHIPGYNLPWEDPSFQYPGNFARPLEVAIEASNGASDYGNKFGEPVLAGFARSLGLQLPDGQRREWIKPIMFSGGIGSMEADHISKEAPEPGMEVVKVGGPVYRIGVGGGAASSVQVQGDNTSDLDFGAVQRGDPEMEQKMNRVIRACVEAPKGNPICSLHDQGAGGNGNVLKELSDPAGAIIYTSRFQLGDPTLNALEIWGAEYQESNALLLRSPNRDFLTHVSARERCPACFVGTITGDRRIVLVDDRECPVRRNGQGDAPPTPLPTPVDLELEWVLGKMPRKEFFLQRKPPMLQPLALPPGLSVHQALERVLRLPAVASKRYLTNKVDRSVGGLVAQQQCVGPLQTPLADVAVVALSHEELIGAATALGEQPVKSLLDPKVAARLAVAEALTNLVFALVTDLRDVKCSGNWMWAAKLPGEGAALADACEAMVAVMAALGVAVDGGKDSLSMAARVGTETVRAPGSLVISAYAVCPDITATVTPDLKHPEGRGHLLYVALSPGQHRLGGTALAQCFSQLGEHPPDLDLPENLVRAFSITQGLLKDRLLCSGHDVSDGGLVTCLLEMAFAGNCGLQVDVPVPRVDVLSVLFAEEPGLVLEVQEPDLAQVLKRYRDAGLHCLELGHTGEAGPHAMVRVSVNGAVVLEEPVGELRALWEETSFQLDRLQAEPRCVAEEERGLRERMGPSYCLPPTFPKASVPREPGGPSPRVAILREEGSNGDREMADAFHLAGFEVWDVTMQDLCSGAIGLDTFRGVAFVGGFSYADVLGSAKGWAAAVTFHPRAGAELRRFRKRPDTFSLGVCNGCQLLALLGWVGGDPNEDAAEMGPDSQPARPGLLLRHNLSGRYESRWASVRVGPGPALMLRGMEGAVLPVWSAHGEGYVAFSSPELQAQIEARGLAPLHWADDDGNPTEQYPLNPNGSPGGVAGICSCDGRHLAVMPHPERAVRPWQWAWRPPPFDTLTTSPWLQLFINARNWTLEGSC
inactive: [1] -0.08 | [2] 0.021 | [3] 0.144 | [4] 0.014 | [5] -0.065

PEX13 (UniProt Q92968)
Chain of UniProt Q92968 (Q92968 whole entry, looked up): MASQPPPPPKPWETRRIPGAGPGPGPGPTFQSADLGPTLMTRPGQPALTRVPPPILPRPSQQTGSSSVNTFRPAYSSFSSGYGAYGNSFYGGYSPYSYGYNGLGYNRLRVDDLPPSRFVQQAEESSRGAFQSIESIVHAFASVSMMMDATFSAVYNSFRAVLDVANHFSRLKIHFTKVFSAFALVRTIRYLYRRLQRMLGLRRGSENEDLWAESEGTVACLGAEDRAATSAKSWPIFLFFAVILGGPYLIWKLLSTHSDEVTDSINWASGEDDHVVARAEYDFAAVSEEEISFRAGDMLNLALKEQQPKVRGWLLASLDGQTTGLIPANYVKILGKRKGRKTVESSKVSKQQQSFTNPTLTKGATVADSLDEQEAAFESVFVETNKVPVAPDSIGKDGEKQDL
inactive: [1] -0.064 | [2] 0.05 | [3] 0.078 | [4] -0.107 | [5] 0.001

PRMT3 (UniProt O60678)
Chain of UniProt O60678 (O60678 whole entry, looked up): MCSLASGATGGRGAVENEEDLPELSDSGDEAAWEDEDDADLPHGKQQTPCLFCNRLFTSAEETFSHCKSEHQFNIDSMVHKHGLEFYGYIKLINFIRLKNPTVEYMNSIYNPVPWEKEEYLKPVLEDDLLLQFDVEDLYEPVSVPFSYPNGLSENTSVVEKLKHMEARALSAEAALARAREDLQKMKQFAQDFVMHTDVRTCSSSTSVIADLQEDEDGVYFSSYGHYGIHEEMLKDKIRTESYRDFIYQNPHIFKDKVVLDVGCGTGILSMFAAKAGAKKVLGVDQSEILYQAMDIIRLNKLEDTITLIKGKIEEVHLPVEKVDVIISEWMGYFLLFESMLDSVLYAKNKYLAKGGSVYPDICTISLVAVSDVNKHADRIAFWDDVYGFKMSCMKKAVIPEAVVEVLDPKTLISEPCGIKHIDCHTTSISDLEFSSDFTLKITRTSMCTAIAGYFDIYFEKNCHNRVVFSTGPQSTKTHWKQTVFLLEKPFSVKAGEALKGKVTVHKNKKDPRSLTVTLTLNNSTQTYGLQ
inactive: [1] -0.1 | [2] 0.077 | [3] 0.024 | [4] -0.013 | [5] 0.001

POLD1 (UniProt P28340)
Chain of UniProt P28340 (P28340 whole entry, looked up): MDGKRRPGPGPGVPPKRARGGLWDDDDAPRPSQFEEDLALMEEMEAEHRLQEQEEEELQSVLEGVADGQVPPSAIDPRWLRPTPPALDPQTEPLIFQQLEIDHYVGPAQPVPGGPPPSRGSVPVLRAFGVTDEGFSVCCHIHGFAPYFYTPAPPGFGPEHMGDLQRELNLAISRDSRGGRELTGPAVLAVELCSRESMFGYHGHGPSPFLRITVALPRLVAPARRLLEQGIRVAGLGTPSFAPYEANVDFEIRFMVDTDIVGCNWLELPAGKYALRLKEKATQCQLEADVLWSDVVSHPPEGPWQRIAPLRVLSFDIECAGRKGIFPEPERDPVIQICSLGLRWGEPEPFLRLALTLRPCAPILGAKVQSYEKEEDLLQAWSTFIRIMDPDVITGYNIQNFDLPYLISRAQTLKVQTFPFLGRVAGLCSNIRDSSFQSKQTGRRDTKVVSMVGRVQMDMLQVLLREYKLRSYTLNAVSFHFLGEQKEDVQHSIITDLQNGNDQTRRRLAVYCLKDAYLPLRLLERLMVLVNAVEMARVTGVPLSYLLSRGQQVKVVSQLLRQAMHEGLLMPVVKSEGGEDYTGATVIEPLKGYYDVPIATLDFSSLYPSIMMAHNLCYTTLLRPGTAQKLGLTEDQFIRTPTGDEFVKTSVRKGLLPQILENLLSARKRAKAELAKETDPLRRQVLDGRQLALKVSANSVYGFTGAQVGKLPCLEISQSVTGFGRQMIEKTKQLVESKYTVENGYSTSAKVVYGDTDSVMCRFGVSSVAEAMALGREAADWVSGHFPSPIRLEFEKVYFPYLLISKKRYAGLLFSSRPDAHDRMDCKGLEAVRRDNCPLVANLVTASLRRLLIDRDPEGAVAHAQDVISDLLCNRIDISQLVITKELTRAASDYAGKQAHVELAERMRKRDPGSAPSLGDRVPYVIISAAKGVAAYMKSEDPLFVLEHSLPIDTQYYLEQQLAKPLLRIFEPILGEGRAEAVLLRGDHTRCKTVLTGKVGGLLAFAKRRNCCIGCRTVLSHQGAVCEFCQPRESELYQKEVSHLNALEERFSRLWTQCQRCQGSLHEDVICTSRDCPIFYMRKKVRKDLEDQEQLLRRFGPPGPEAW
inactive: [1] 0.017 | [2] 0.019 | [3] 0.094 | [4] 0.048 | [5] 0

PRPF31 (UniProt Q8WWY3)
Chain of UniProt Q8WWY3 (Q8WWY3 whole entry, looked up): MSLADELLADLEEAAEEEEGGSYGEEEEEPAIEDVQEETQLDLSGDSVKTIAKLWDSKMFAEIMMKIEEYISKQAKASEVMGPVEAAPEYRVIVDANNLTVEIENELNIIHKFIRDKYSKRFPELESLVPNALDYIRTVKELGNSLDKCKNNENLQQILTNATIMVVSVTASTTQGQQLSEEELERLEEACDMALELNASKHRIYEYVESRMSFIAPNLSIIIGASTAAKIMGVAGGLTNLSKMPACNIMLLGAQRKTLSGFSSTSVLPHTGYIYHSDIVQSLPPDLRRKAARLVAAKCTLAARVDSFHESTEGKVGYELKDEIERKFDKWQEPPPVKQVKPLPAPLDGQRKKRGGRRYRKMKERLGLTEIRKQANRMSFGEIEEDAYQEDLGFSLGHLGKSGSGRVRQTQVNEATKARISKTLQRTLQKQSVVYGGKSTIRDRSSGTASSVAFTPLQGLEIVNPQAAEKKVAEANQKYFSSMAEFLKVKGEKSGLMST
inactive: [1] -0.07 | [2] 0.028 | [3] 0.174 | [4] -0.087 | [5] 0.005
